According to article PMC4336329 (PLoS ONE, 2015):
Out of some 310,000 compounds screened, about 2,200 (0.71%) showed an effect of 50% or more. The effect is printed as a negative number. What follows is part of a selection rich in strong results, with near analogues and random picks from the rest.

These compounds were tested against human ether-à-go-go-related gene (hERG) potassium channel (human, UniProt Q12809) (assay: primary screen, population patch clamp on CHO cells stably expressing hERG; higher = less effect of the substance).
human ether-à-go-go-related gene (hERG) potassium channel, sequence (Q12809 whole entry, looked up): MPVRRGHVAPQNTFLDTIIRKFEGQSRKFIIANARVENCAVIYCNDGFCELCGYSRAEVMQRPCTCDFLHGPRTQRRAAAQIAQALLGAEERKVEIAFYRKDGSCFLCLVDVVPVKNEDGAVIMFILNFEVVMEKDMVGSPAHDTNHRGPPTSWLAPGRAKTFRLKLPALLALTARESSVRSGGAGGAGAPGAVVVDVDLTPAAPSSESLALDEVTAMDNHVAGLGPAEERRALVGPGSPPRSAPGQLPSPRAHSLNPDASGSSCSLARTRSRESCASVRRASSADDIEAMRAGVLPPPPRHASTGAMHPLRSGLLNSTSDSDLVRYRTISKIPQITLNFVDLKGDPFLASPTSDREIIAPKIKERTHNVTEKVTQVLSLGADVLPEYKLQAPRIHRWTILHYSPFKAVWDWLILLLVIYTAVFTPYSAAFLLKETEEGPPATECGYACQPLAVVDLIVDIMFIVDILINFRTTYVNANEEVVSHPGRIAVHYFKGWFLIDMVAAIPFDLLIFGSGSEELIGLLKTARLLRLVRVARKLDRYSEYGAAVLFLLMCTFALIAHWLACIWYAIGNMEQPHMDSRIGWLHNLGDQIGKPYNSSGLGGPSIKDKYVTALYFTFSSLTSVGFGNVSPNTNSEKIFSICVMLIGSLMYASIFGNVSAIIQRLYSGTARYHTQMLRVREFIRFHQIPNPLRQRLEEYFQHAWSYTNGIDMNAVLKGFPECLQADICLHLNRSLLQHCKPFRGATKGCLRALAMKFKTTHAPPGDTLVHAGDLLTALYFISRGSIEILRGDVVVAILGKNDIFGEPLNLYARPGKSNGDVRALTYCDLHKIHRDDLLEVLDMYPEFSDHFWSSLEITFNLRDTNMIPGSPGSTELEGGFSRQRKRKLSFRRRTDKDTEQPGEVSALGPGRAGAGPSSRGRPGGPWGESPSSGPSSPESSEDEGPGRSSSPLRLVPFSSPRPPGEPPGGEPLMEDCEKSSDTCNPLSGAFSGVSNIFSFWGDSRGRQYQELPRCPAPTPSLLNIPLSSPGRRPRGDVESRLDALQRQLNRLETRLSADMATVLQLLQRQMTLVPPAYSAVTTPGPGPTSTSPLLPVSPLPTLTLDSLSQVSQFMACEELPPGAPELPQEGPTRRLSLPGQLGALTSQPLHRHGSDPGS

SMILES	hERG current change (%, negative = inhibition) at 1uM [%]
c1ccc(N2CCN(c3nc(-c4cccs4)nc4ccccc34)CC2)cc1	4.12
Cc1ccc(C(O)CN2C3=NCCCN3c3ccccc32)cc1.Cl (centres unmarked)	-51.4
COc1ccc(CCNC(=O)c2cc3c(=O)n4cccc(C)c4nc3n(Cc3ccco3)c2=N)cc1OC	-21.8
COc1ccc(Cn2nnnc2C(c2ccc(F)cc2)N2CCN(C3CCCC3)CC2)cc1 (centres unmarked)	-15
CCN(C(=O)CSc1nc(N)cc(N)n1)C1CCS(=O)(=O)C1 (centres unmarked)	7.31
CCOCCCN(C)C1CCN(C(=O)c2oc3ccccc3c2NC(=O)c2ccc(F)cc2)CC1	-85.6
C=CCNC(=O)NS(=O)(=O)c1ccc(C)cc1	16.6
CCNc1nc(CSc2ccccc2)nc2sc(C)c(C)c12	6.57
COc1cc(/C=N/NC(=O)c2ccccc2)ccc1O	-5.66
Cc1cccc(C)c1NC(=O)CN1CCN(CC(=O)c2cc(C)n(C3CC3)c2C)CC1	-0.73
Cc1cc2c(cc(C(=O)OCC(=O)NCc3ccco3)n2C)s1	6.5
NS(=O)(=O)c1ccc(CCNC(=O)Cc2ccc(S(=O)(=O)N3CCCC3)s2)cc1	14.9
O=C(c1ccco1)N1CCN(C(=O)c2ccc(-c3ccccc3Cl)o2)CC1	-13.8
O=C(OCc1nnc(-c2ccc([N+](=O)[O-])cc2)o1)C1CC(=O)N(CCc2ccccc2)C1 (centres unmarked)	-17.8
COc1ccc(OC)c(NC(=O)COC(=O)C2CCN(C(=O)c3ccc(Cl)cc3)CC2)c1	-49.1
O=c1ccc(-c2nc3ccccc3n2Cc2ccc(Cl)cc2)c[nH]1	-50.5
CC(C)C[C@@H](CSc1ccc(Br)cc1)N1CCN(CCc2ccccc2)CCC1=O	-28.9
OC(CN1CCN(c2ncc(C(F)(F)F)cc2Cl)CC1)c1ccccc1 (centres unmarked)	1.4
COc1ccc(Cl)cc1N(C)C(=O)CCNC(=O)Cn1cnc2ccccc2c1=O	11.2
COCCCN1C(=O)C(=O)/C(=C(/O)c2ccc(S(=O)(=O)N3CCCCC3)cc2)C1c1cccc(OC)c1 (centres unmarked)	2.22

SMILES	hERG current change (%, negative = inhibition) at 1uM [%]
COc1ccc(Nc2nc(N)c(C(=O)c3ccc(OC)cc3)s2)cc1	-5.28
CCn1cc(C(=O)NCCCN2CC(C)CC(C)C2)c(=O)c2cc(S(=O)(=O)N(C)C)ccc21 (centres unmarked)	-17.3
O=C1C=C(c2ccc(-c3ccccc3)cc2)C[C@@H](c2ccc(F)cc2)C1	6.09
N/C(=N\OC(=O)CC1CCCCC1)c1ccncc1	12.3
Cc1ccc(/C=C2\SC(=S)N(CCCC(=O)Nc3ccccn3)C2=O)cc1	3.9
COC(=O)c1cc(S(=O)(=O)N2CCCCCC2)c[nH]1	12.4
COC(=O)c1[nH]c2ccc(Cl)cc2c1NC(=O)CCN1CCN(C2CCCCC2)CC1	-69.5
CCCn1c(N)c(C(=O)CN(C)CC(=O)Nc2c(Cl)cccc2Cl)c(=O)[nH]c1=O	0.55
Cc1cc(C)cc(OCC(O)CN2CCN(Cc3ccc4c(c3)OCO4)CC2)c1.Cl (centres unmarked)	-67.9
CCOc1ccc(CN2CCN(Cc3cccn3-c3nccs3)CC2CCO)cc1 (centres unmarked)	-84
Cn1c(SCCCC(=O)c2ccccc2)nnc1-c1ccncc1	-24.9
CCN(CC)CCN(C(=O)C1=COCCO1)c1nc2c(OC)ccc(OC)c2s1.Cl	-84.9
Cc1ccc(C[n+]2c(-c3ccc(C)cc3)cc(-c3ccc(C)cc3)cc2-c2ccc(C)cc2)cc1.[O-][Cl+3]([O-])([O-])[O-]	-61.7
CCOC(=O)c1cc(-c2ccccc2)sc1NC(=O)CSc1nnc(N)s1	2.01
CC(C)CCn1c(CN2CCN(Cc3ccccc3)CC2)nc2c1c(=O)[nH]c(=O)n2C	-2.51
Cc1cc(C)n(-c2cc(N3CCN(C(=O)c4ccc(C(C)(C)C)cc4)CC3)ccc2[N+](=O)[O-])n1	3.39
O=C(O)C1CC(=O)N(Cc2ccc3c(c2)OCO3)C1 (centres unmarked)	6.73
CCOC(=O)Cn1nc(C)c(NC(=O)COc2ccc(OC)cc2)c1C	4.48
CCn1c(/N=C/c2ccc(OC)cc2O)nc2ccccc21	14
CCOCCCNC(=S)Nc1ccc2nc(N3CCOCC3)cc(C)c2c1	9.64

SMILES	hERG current change (%, negative = inhibition) at 1uM [%]
CCOC(=O)C1(CC2CC2)CCN(Cc2cn[nH]c2-c2ccccc2)CC1	-65.5
CC[n+]1c(/C=C/C=C/N(C(C)=O)c2ccccc2)sc2cc(OC)ccc21.[I-]	7.77
CCOC(=O)c1csc(NC(C)=O)n1	7.33
NC(=O)c1ccc(NC(=O)CCCNC(=O)c2ccc(Cl)cc2)cc1	16.6
O=C1N=c2ccccc2=C1c1sc(=S)n(CC2CCCO2)c1O (centres unmarked)	10.8
COc1cc(/C(C)=N/N2CCN(Cc3ccc(C)cc3)CC2)ccc1O	-3.97
COC(=O)[C@]1(C)N[C@H](c2ccc(-c3ccccc3)cc2)[C@@H]2C(=O)N(C)C(=O)[C@@H]21.O=C(O)C(F)(F)F	15.8
COc1ccccc1C1CCN(Cc2ccccc2)CC1	8.45
CCC(=O)Nc1ccc2c(c1)nc(CCN1CCC(C)CC1)n2C	12.3
O=[N+]([O-])c1ccc(NC(=S)N/C(=N/CS(=O)(=O)c2ccccc2)c2ccccc2)cc1	11
O=C(O)C(=O)O.O=C(c1ccccc1)c1ccc(OCC(O)CNCc2ccc(F)cc2)cc1 (centres unmarked)	-0.143
CCCN1CCN(S(=O)(=O)c2c(C)[nH]c(C)c2C(=O)N2CCCCC2)CC1	-0.989
CCCCCCn1c(=O)[nH]c2c(c1=O)CCC2	11.6
O=C(/C=C/c1ccc(Cl)cc1)NCc1ccncc1	9.09
CCN(CC)c1ccc(C2NC(=O)NC(C)=C2C(=O)Nc2ccccc2)cc1 (centres unmarked)	17.3
O=C(O)c1cccc(NC(=S)NC(=O)c2cncc(Br)c2)c1	8.81
CCOC(=O)c1cnc2ccc(OCC)cc2c1NCc1cccnc1.Cl	-75.3
CCN(CC)S(=O)(=O)c1ccc(C(=O)Nc2c3c(nn2C(C)(C)C)CS(=O)(=O)C3)cc1	5.04
COc1ccc(CCC(=O)N2CCN(C3CCCCC3)CC2)cc1	-56.7
